Compound activity (PubChem BioAssay)
KDM5B inhibitor – inhibitors of human KDM5B histone demethylase. 220,000 tested, 2.6% active. Potency, µM (titrated, usually from 57.7 µM), actives largely listed as inhibitors. Q9UGL1. KDM5B demethylase, FDH-coupled NADH fluorescence (FDH is formaldehyde dehydrogenase); further: nearly all actives have a fitted effect of over 70% in size
Target sequence (Q9UGL1 whole entry, looked up): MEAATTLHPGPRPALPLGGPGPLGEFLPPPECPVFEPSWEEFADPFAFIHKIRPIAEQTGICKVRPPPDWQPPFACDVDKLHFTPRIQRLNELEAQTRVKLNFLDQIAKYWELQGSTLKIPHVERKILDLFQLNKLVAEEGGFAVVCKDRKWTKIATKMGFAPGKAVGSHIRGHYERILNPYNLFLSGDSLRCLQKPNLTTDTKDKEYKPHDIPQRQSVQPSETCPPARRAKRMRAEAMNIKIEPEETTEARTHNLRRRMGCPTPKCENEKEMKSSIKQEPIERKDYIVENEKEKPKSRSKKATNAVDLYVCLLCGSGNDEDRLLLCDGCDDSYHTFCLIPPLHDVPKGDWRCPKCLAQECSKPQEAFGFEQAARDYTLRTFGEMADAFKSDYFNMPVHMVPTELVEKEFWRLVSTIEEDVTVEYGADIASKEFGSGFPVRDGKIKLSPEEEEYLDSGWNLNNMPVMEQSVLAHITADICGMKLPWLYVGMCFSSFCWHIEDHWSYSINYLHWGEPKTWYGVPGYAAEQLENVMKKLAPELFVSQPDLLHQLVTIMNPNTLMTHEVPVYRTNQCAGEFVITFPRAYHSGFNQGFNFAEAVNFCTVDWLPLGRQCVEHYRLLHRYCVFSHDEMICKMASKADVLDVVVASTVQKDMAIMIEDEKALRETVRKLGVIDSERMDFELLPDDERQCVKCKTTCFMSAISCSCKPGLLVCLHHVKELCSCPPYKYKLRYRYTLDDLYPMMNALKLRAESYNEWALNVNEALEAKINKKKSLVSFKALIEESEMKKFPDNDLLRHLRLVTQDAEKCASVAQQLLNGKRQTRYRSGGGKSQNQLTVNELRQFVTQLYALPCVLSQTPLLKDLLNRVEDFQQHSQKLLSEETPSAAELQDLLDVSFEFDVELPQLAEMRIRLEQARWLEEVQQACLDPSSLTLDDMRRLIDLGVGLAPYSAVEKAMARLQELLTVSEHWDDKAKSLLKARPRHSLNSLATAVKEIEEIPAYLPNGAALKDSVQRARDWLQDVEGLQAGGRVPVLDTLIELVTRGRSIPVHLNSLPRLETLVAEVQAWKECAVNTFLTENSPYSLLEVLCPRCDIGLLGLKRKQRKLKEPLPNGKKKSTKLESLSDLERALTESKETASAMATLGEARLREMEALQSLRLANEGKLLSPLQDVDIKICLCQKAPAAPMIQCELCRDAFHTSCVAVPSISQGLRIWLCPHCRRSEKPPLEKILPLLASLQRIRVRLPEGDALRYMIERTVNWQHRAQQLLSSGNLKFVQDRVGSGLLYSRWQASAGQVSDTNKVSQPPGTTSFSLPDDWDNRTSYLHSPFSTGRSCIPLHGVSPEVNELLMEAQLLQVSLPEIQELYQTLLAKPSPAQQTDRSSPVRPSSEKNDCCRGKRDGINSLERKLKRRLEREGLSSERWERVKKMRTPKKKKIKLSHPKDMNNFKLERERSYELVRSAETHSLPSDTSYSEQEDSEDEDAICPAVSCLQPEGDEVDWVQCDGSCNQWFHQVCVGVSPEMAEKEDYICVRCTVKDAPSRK
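Measured: NADH fluorescence change, 30 min, RT. System: KDM5BΔAP 200 nM final, H3K4me3 peptide, α-KG, Fe(II), ascorbate, NAD⁺ plus FDH, pH 7.5 HEPES. Compounds: titrated, 10 min pre-incubation with enzyme.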
IP6K1 inhibitor – inhibitors of human IP6K1 | IP6K1 kinase, ADP-Glo luminescence, 2 h; hits give low values | activity change, % (series mostly up to about 58 µM) | 140,000 tested, 0.81% active | AID 1645851; in the data active means activity change below about -25%
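ADP-Glo luminescence measures ADP made by human IP6K1 during a 2 h RT reaction with ATP/IP6 (mix at 1.3 mM/130 uM); top library doses 57.5 and 19.1 uM final.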
IP6K1 conf – human IP6K1 inhibition, confirmatory; recombinant IP6K1 kinase, ADP-Glo luminescence, 2 h; AID 1645852; 1,200 tested, 13% active; Potency, µM (top dose mostly 49 µM), hits mostly inhibitors; shares compounds with IP6K1 inhibitor; further: nearly all actives have a fitted effect of over 65% in size
Of the large screens only hits and unclear results are named; the others gave an inactive call (follow-up assays come after a bar, where shown). Only some compounds are listed: those with a hit (about 2.8% of all), similar ones and a draw of the others. Unless noted, the call rests on the fitted dose curve; in most records, active means well fitted inhibition curve with a large enough effect; inconclusive means small, poorly fitted or top-dose-only effect; inactive means no such curve, though single readings can be large or run the other way.

CCOc1ccc(CN(CCc2ccc3c(c2)OCO3)Cc2ccc(OC)c(Br)c2)cc1	KDM5B inhibitor inconclusive
O=C1NC2(CCN(Cc3cccnc3)C2)OCc2ccccc21 (stereo not given)	none
O=C(c1cc(Br)c[nH]1)C(Cl)(Cl)Cl	none (no result: IP6K1 inhibitor)
CCOc1ccc(CN(CCc2ccc3c(c2)OCO3)Cc2cccc(OC)c2)cc1	KDM5B inhibitor inconclusive, IP6K1 inhibitor -31 | IP6K1 conf inactive
CC(C(=O)c1c[nH]c2ccccc12)N(Cc1ccc(F)cc1)C1CC1 (stereo not given)	none (no result: IP6K1 inhibitor)
CN(C)[C@@H]1C(=O)C(C(N)=O)=C(O)[C@@]2(O)C(=O)C3=C(O)c4c(O)cccc4[C@@](C)(O)[C@H]3C[C@@H]12	IP6K1 inhibitor -75 (no result: KDM5B inhibitor) | IP6K1 conf inactive
CC1=CC2(O)/C=C/C(C)(O)C(O)C(O)/C=C/C(=O)OC23C(=O)NC(CC(C)C)C3C1C (stereo not given)	none (no result: KDM5B inhibitor)
COc1ccc2c(C)c(C(=O)N3CCC(C#N)(c4ccccc4)CC3)oc2c1	KDM5B inhibitor 20µM
CNCc1cn(C[C@H]2CC3CCN2C[C@@H]3C(=O)NC2CC2)nn1 (stereo not given in full)	none
O=C(NC[C@H]1C[C@@H]2CCN1C[C@@H]2CN1CCCC1)c1ccccc1	none
CN(C)[C@@H]1C(=O)C(C(N)=O)=C(O)[C@@]2(O)C(=O)C3=C(O)c4c(O)ccc(Cl)c4[C@@](C)(O)C3C[C@@H]12 (stereo not given in full)	none (no result: KDM5B inhibitor)
C[C@H]1C(=O)O[C@H]2[C@H](O)[C@]34C5OC(=O)[C@]3(O[C@@H]3OC(=O)[C@H](O)C34[C@H](C(C)(C)C)[C@H]5O)C12O (stereo not given in full)	none (no result: KDM5B inhibitor)
N#CC(OC1OC(COC2OC(CO)C(O)C(O)C2O)C(O)C(O)C1O)c1ccccc1 (stereo not given)	none (no result: KDM5B inhibitor)
O=C1NC2(CCN(Cc3ccccn3)C2)OCc2ccccc21 (stereo not given)	KDM5B inhibitor 40µM
O=C1NCCCCCCN(Cc2ccncc2)[C@@H]2CN(C(=O)COc3ccccc3)CC[C@@H]12	KDM5B inhibitor inconclusive
COCCNC(=O)[C@H]1CN2CCC1C[C@@H]2Cn1cc(CCO)nn1 (stereo not given in full)	none
Cc1ncsc1CCC(=O)N1C[C@@H](c2ccccc2)[C@@H]2[C@H]1C1CCN2CC1	none
COP(=S)(OC)SCN1C(=O)c2ccccc2C1=O	IP6K1 inhibitor -37 (no result: KDM5B inhibitor) | IP6K1 conf 18µM
CCN1CCCNCC12CCOCC2	KDM5B inhibitor inconclusive
Cc1cc2c(N3CCC(N4C[C@@H]5CCN[C@@H]5C4)CC3)ncnc2s1	KDM5B inhibitor inconclusive
N#Cc1cn([C@@H]2O[C@H](CO)[C@H](O)[C@@H]2O)c2ncnc(N)c12	IP6K1 inhibitor -27 (no result: KDM5B inhibitor) | IP6K1 conf 10µM
Cc1ccccc1-c1ccc2n(c1=O)C[C@H]1C[C@@H]2CN(C(=O)NC2CCCCC2)C1	KDM5B inhibitor 35µM
CCCCCCCCCC(CC)c1ccc(S(=O)(=O)O)cc1 (stereo not given)	none (no result: KDM5B inhibitor)
CN1CCN(C(=O)Cc2c[nH]c3ncc(-c4cccc(OC(F)(F)F)c4)cc23)CC1	KDM5B inhibitor 35µM, IP6K1 inhibitor -53 | IP6K1 conf inconclusive
CN1CCN(C(=O)Cc2c[nH]c3ncc(-c4ccc(CO)cc4)cc23)CC1	KDM5B inhibitor inconclusive
O=C(CCn1cccn1)N1C[C@H](c2cccc(F)c2F)[C@@H]2[C@H]1C1CCN2CC1	IP6K1 inhibitor -33 | IP6K1 conf inactive
O=[N+]([O-])c1ccc(NCCOc2ccccc2)c2ncccc12	none (no result: IP6K1 inhibitor)
Cc1cc(SCc2sc(-c3ccc(C(F)(F)F)c(F)c3)nc2C)ccc1OCC(=O)O	IP6K1 inhibitor -30 (no result: KDM5B inhibitor) | IP6K1 conf inconclusive
O=C(Cc1c[nH]c2ncc(-c3cccnc3)cc12)N1CCN(Cc2ccccc2)CC1	none
CC(C)C(C)NC(=O)COC(=O)c1cn(C)c2ccccc12 (stereo not given)	none (no result: IP6K1 inhibitor)
O=C(Cc1ccc(F)cc1)N1CCN(Cc2ccccc2-c2cccnc2)CC1	none (no result: KDM5B inhibitor)
Cn1ccc2ccc(C(=O)N3CCC(C#N)(c4ccccc4)CC3)cc21	KDM5B inhibitor inconclusive
CCN1CCN(C(=O)Cc2ccc(Nc3ncc(F)c(Nc4ccc(C(=O)Nc5ccccc5Cl)cc4)n3)cc2)CC1	IP6K1 inhibitor -33 (no result: KDM5B inhibitor) | IP6K1 conf inconclusive
COc1cc2c(cc1OCC1CC1)NC(=O)C21CCN(C(=O)c2cccc(C#N)c2)CC1	IP6K1 inhibitor -27 | IP6K1 conf inactive
O=C(NC1CCCCC1)N1C[C@@H]2C[C@H](C1)c1ccc(C3CCCCC3)c(=O)n1C2	KDM5B inhibitor 40µM
Oc1ccc(C2N(O)C3CCCCC3N2O)cc1 (stereo not given)	none (no result: IP6K1 inhibitor)
COc1cc2c(cc1OCC1CCCC1)N(C(=O)CC(C)C)CC21CCN(CC(=O)O)CC1	none
c1cncc(C2=NOC3(CCN(C4COC4)CC3)C2)c1	none
COc1cc2c(cc1OCC1CC1)NC(=O)C21CCN(C(=O)c2ccccc2)CC1	none
COc1cc2c(cc1OC1CCCC1)NC(=O)C21CCN(c2nc(C)cc(C)n2)CC1	KDM5B inhibitor inconclusive
C[C@H]1CN(CC[C@H](O)C2CCCCC2)CC[C@@]1(C)c1cccc(O)c1	none (no result: KDM5B inhibitor)
CCOC(=O)CCNC(=O)N1[C@H]2CC[C@@H]1c1cnc(-c3ccc(F)cc3)nc1C2	none (no result: KDM5B inhibitor)
C1CC(NC2CCOCC2)CCN1	KDM5B inhibitor inconclusive
CN1CCN(C(=O)Cc2c[nH]c3ncc(-c4ccccc4Oc4ccccc4)cc23)CC1	KDM5B inhibitor 40µM, IP6K1 inhibitor -28 | IP6K1 conf inactive
O=C(Nc1ccc(Br)cc1C(=O)c1ccccc1)c1ccccc1	none
Cn1nc(C2CCCCC2)cc1[C@H]1CN2CC[C@H]1C[C@@H]2CNC(=O)Nc1ccccc1	none
Clc1ccc(COc2cccc(CNC3CN4CCC3CC4)c2)c(Cl)c1 (stereo not given)	none (no result: IP6K1 inhibitor)
CCOC(=O)[C@H]1CN(C(=O)Cc2ccccc2)[C@]2(C)C(=O)N(CCOC(C)=O)c3ccccc3[C@H]12	none (no result: KDM5B inhibitor)
O=C(Nc1ccc(Br)cc1)c1cc(Br)cc(Br)c1O	IP6K1 inhibitor -40 (no result: KDM5B inhibitor) | IP6K1 conf 23µM
O=C(Nc1ccc2n(c1=O)C[C@H]1C[C@@H]2CN(C(=O)NC2CCCCC2)C1)c1ccccn1	none
COCCNC(=O)[C@H]1CN2CC[C@H]1C[C@@H]2Cn1cc(CO)nn1	none
COc1cc2c(cc1OC1CCCC1)NC(=O)C21CCN(c2cnccn2)CC1	KDM5B inhibitor inconclusive, IP6K1 inhibitor -30 | IP6K1 conf inactive
CC(=O)Nc1ccc(-c2ccc(=O)n3c2[C@@H]2C[C@@H](CN(C(=O)c4cccs4)C2)C3)cc1	KDM5B inhibitor inconclusive
Cc1nn(C)c(C)c1C1SCC(=O)Nc2c1c(C)nn2-c1ccccc1 (stereo not given)	none (no result: IP6K1 inhibitor)
Cc1ccccc1-c1ccc2n(c1=O)C[C@H]1C[C@@H]2CN(C(=O)Nc2cccc(F)c2)C1	KDM5B inhibitor inconclusive
COc1cc2c(cc1OCc1ccccc1)NC(=O)C21CCN(c2cnccn2)CC1	KDM5B inhibitor 32µM, IP6K1 inhibitor -29 | IP6K1 conf inconclusive
COc1cc2c(cc1OCc1ccccc1)NC(=O)C21CCN(CC2CC2)CC1	none
